# Data as given in PubChem BioAssay (NCATS).
# Where “and” joins values, the source holds several entries; their conditions need not be identical. Equal entries are not always repeated. Inconclusive results are not listed. Calls of active or inactive are those of the source. Unless noted, how the calls were made is not given here.
# What was measured:
# [1] = qHTS Assay for Identifying Gametocytocidal Compounds (AID 743244; active means well fitted curve in the direction sought with a large enough effect; an effect the other way counts as inactive or inconclusive; further: potency means the concentration at half of the fitted maximal effect;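 on max response: on the % scale 0 is the no-effect control and ±100 the full control effect; actives lower the fluorescent signal which means gametocytes are killed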); settings: P. falciparum 3D7 stage III-V gametocytes, alamarBlue, 72 h; max response: stronger effect = lower value
# How it was run: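 Fluorescence at Ex 525/Em 598 nm, recorded 24 h after alamarBlue addition, reports residual metabolic activity of 3D7 gametocytes (stages III–V) following 72 h compound exposure at 37 °C, 5% CO2.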
# [2] = qHTS profiling for inhibitors of Plasmodium falciparum (3D7) proliferation (AID 743322);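 further: infected erythrocytes exposed to compound for 72 h before lysis; 100% = DMSO vehicle wells and 0% = 0.29 µM artemisinin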; settings: P. falciparum 3D7 proliferation; at 28.7 µM (top of the series)
# How it was run: (§1)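 Parasite DNA was quantified by SYBR Green I fluorescence (ex 485, em 535 nm) after overnight lysis in saponin/Triton buffer at room temperature. Cultures at 0.3% parasitemia and 2.5% hematocrit were first exposed to compound for 72 h at 37 C; signals were normalised to artemisinin (0.29 uM) and vehicle wells.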
# [3] = qHTS profiling for inhibitors of Plasmodium falciparum (DD2) proliferation (AID 743323); settings: lower = more inhibition; at 28.7 µM (top of the series)
# How it was run: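 Parasite DNA quantified by SYBR Green fluorescence (ex 485, em 535 nm) after saponin/Triton lysis and overnight dark incubation. Cultures: 0.3% parasitemia, 2.5% hematocrit, 72 h, 37 C; data scaled between DMSO and 0.29 uM artemisinin.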
# [4] = qHTS profiling for inhibitors of Plasmodium falciparum (HB3) proliferation (AID 743324; active means well fitted curve in the direction sought with a large enough effect; an effect the other way counts as inactive or inconclusive;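 further: 100% = DMSO vehicle wells and 0% = artemisinin-treated control wells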); settings: Plasmodium falciparum HB3 blood-stage proliferation; at 28.7 µM (top of the series)
# How it was run: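 SYBR Green fluorescence (485 ex/535 em) of lysed cultures, incubated overnight at room temperature in the dark, quantifies parasite DNA. Infected erythrocytes at 0.3% parasitemia and 2.5% hematocrit were exposed 72 h; values normalized to DMSO and 0.29 uM artemisinin controls.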
# [5] = qHTS profiling of the MIPE4 collection as inhibitors of Plasmodium falciparum (3D7) proliferation (AID 743344);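 further: scaled between DMSO vehicle wells and 0.29 µM artemisinin as full inhibition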; settings: P. falciparum 3D7 in erythrocytes, SYBR Green DNA fluorescence, 72 h; at 28.5 µM (top of the series) unless noted
# How it was run: as §1
# [6] = qHTS profiling of the MIPE4 collection as inhibitors of Plasmodium falciparum (DD2) proliferation (Rep 2) (AID 743346); settings: P. falciparum Dd2 in erythrocytes, SYBR Green DNA, 72 h; at 28.5 µM (top of the series) unless noted
# How it was run: as §1
# [7] = qHTS profiling of the MIPE4 collection as inhibitors of Plasmodium falciparum (HB3) proliferation (AID 743347);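 further: plate controls were DMSO vehicle wells for no effect and artemisinin wells for full effect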; settings: P. falciparum HB3 in erythrocytes, SYBR Green DNA, 72 h; at 28.5 µM (top of the series) unless noted
# How it was run: as §1
# [8] = High-throughput drug toxicity screening in the BPDCN cell line Gen2.2 (AID 1224824); settings: Gen2.2 BPDCN cells; at 45.8 µM (top of the series) unless noted;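 further: cells exposed to compounds for 48 h before reading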
# How it was run: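 Gen2.2 cells, 500 per well in phenol red-free RPMI with 10% FBS, exposed to compounds 48 h at 37 C, 5% CO2; viability by CellTiter-Glo luminescence. Percent activity scaled to DMSO (100%) and 9.2 uM bortezomib final (0%).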
# [9] = High-throughput drug toxicity screening in the BPDCN cell line Cal-1 (AID 1224825); settings: Cal-1 BPDCN cell viability, qHTS; at 45.8 µM (top of the series) unless noted
# How it was run: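 CellTiter-Glo luminescence after 48 h compound exposure; percent activity scaled with DMSO as 100% and bortezomib (9.2 uM final) as 0%. Cal-1 cells seeded at 500/well in RPMI, 10% FBS, no phenol red.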
# [10] = qHTS profiling of the MIPE4 collection as inhibitors of Plasmodium falciparum (DD2) proliferation (AID 743345); settings: P. falciparum Dd2 in erythrocytes, SYBR Green DNA, 72 h; at 28.5 µM (top of the series) unless noted
# How it was run: as §1
Compound,max response [1],remaining parasite growth % (stronger effect = lower value) [2],"activity, percent of control [3]","remaining proliferation (% of control), lower = more inhibition [4]","parasite growth, % of DMSO control [5] [%]","parasite growth, % of control (lower = inhibition) [6] [%]","growth, % of control [7] [%]","cell viability, % of control (lower = more cytotoxic) [8] [%]",viability (% of control) [9] [%],"parasite growth remaining, % of DMSO control (lower = more inhibition) [10] [%]",Potency [1]
O=C(O)c1ccc2c(c1)nc(Nc1cccc(Cl)c1)c1ccncc12,35.3% (inactive),9.86%,12.2%,-0.0167%,6.23,9.96,4.4,84.5,72.1,–,–
CC(C)(C)c1cc(C(C)(C)C)c(NC(=O)c2c[nH]c3ccccc3c2=O)cc1O,7.52% (inactive),33.5%,28.9%,18.9%,106,–,57.9,105,102,95.2,–
COc1cc2c(Oc3ccc4[nH]c(C)cc4c3F)ncnc2cc1OCCCN1CCCC1,–,-0.853%,1.27%,0.351%,6.49,15.9,6.98,7.59,6.46,8.16,18.7 µM (active)
C[C@]1(CO)CN(c2cc(C(=O)Nc3ccc4c(c3)-c3c(c(C(N)=O)nn3-c3ccc(F)cc3)CC4)c(Cl)cn2)C[C@@]1(C)CO,-20.6% (inactive),50.5%,56.4%,6.49%,11.4,38.3,9.48,27.2,6.89,–,–
CCN1CCN(Cc2ccc(-c3cc4c(N[C@H](C)c5ccccc5)ncnc4[nH]3)cc2)CC1,–,-0.0025%,1.84%,0.0196%,5.16,7.53,8.9,42.9,6.05,8.31,23.5 µM (active)
CN(C)CCCN=c1c2ccccc2n(C)c2[nH]c(=O)n(C)c(=O)c12,–,5.55%,15.1%,3.8%,5.98,–,3,2.75,4,10.8,14.8 µM (active)
COc1cccc2nc(-c3cccs3)nc(NN3C(=O)C=C(C)C3=O)c12,19.8% (inactive),92.8%,81.6%,87.8%,27.1,18.1,6.3,4.3,3.16,–,–
CCC(=C(c1ccccc1)c1ccc(OCCN(C)C)cc1)c1ccccc1,-26.2% (inactive),17.2%,5.96%,8.11%,53.1,31,69.7,31.7,23.2,37.8,–
CC(C)(C)OC(=O)Nc1ccc(-c2cc(C(=O)NCCCCCCC(=O)NO)no2)cc1,–,-1.38%,-0.213%,0.579%,4.81,–,3.96,4.96,3.94,6.42,9.35 µM (active)
O=C(NCCCNc1nc(Nc2cccc(NC(=O)N3CCCC3)c2)ncc1I)c1cccs1,-18.4% (inactive) and -12.2% (inactive),2.01% and 8.72%,5.54% and 10.1%,1.48% and 5.6%,6.21,28.1,4.4,5.4,2.96,12.5,–
Nc1cc(C(F)(F)F)c(-c2cc(N3CCOCC3)nc(N3CCOCC3)n2)cn1,-15.2% (inactive),90.8%,69.9%,58.8%,19.5,41.5,18.9,9.37,11.1,94,–
CC=C1NC(=O)[C@H]2CSSCCC=C[C@H](CC(=O)N[C@H](C(C)C)C(=O)N2)OC(=O)[C@H](C(C)C)NC1=O,–,95.6%,92.5%,98.4%,5.8,12.2,8.43,5.71,4.69,8.63,0.59 µM (active)
CC(=O)c1c(C)c2cnc(Nc3ccc(N4CCNCC4)cn3)nc2n(C2CCCC2)c1=O,–,0.348%,4.74%,0.446%,–,9.82,2.45,8.1,3.89,6.84,7.43 µM (active)
COc1cc2nccc(Oc3ccc(NC(=O)C4(C(=O)Nc5ccc(F)cc5)CC4)cc3)c2cc1OC,4.76% (inactive),3.02%,14.8%,–,3.93,7.46,2.54,5.49,5.29,10.7,–
Cc1ccc(C(N)=O)cc1Nc1nccc(-c2cn(C(C)C)c3cnccc23)n1,–,-1.17%,0.145%,-1.54%,5.53,7.77,3.05,4.31,3.01,6.53,–
CC[C@H](CO)Nc1nc(NCc2ccccc2)c2ncn(C(C)C)c2n1,-4.23% (inactive),–,–,19.5%,20,–,–,11.9,29.5,–,–
COc1cc(C(C)C)c2c(c1)S(=O)(=O)N(COc1cc(=O)n3cccc(OCCN4CCCCC4)c3n1)C2=O,-3.11% (inactive),105%,94.1%,89.5%,–,114,107,3.67,10.9,95.7,–
COc1cc(OC2CCN(C)CC2)ccc1Nc1ncc2c(n1)n(C1CCCC1)c(=O)n2C,–,9.94%,3.56%,1.94%,9.89,18.2,7.29,6.18,3.73,9.37,–
O=C(O)CO.[NH2-].[NH2-].[Pt+2],-5.78% (inactive),–,–,–,92.3,83.9,94.7,124,100,95.3,–
